Source: PubChem BioAssay (National Center for Advancing Translational Sciences (NCATS))
An excerpt weighted towards active compounds, which were near 4.6% of everything screened.
D1 agonist: Allosteric Agonists of the Human D1 Dopamine Receptor: qHTS; D(1A) dopamine receptor (Homo sapiens), P21728; HEK293 T-REx D1 cells, calcium flux, agonist mode; activation, % at 2 µM; 360,000 tested, 1% active; AID 504660, 2011; further: 0% is about no effect
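Agonism was scored from calcium flux recorded over 180 s (1 read/s) after pintool compound addition, following a 10-cycle baseline. Cells were inducible force-coupled HEK293 TREx D1, plated overnight at 30 C and loaded with no-wash calcium dye.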
TRHR enhancer-1: qHTS for Small Molecule Agonists and Allosteric Enhancers of Human TRH Receptor: Primary Screen for Enhancers | Thyrotropin-releasing hormone receptor (Homo sapiens), P34981 | TRHR cells, fluo-8 calcium fluorescence, EC20 TRH enhancement | enhancement, % at 2 µM | 360,000 tested, 0.66% active; in the data active means enhancement above about 30%; further: 0% is about no effect
Target sequence (P34981 whole entry, looked up): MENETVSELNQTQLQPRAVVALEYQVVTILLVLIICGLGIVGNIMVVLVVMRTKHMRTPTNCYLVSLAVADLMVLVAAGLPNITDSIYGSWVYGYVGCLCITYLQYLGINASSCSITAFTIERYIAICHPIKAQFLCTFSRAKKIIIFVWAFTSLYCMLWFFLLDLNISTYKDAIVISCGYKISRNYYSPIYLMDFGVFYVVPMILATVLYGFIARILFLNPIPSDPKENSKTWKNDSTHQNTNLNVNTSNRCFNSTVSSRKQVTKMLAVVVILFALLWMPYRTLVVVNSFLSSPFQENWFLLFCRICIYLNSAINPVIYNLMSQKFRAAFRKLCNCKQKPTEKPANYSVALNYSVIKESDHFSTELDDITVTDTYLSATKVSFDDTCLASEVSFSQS
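Enhancer read-out: after compound pinning and an initial kinetic agonist-mode read, an EC20 of TRH (10 nM final) was injected and fluo-8 calcium signal (Ex 480/Em 530) followed at 1 s/cycle for 100 cycles in TRHR-expressing cells.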
D1 antag: Antagonist of Human D 1 Dopamine Receptor: qHTS. 360,000 tested, 3.2% active. AID 504652, 2011. activity change, negative = inhibition, % at 10 µM. HEK293 TREx D1 cells, calcium flux, dopamine EC80; active compounds read low. D(1A) dopamine receptor (Homo sapiens), P21728; in the data active means activity change below about -30%; further: on the % scale 0 is the no-effect control and ±100 the full control effect
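HEK293 T-REx cells expressing inducible, force-coupled D1 receptor; no-wash Ca dye, 30–90 min RT. Cmpd → 180 s read at 1 Hz → EC80 DA → 180 s read.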
TRHR agonist-1: qHTS for Small Molecule Agonists and Allosteric Enhancers of Human TRH Receptor: Primary Screen for Agonists; activation, % at 2 µM; 360,000 tested, 0.18% active; AID 493084, 2011; TRHR cells, calcium flux fluo-8, FDSS agonist mode; further: 0% is about no effect
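In this calcium-flux screen, cells bearing human TRHR are dye-loaded with fluo-8, baselined for 10 cycles, then exposed to library compounds; positive kinetic calcium responses during the agonist phase mark hits, with TRH as control.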
D1 PAM: Potentiators of Human D1 Dopamine Receptor: qHTS; D(1A) dopamine receptor (Homo sapiens), P21728; HEK293 TREx D1 cells, calcium flux, dopamine EC20 potentiation; potentiation, % at 10 µM; 360,000 tested, 0.036% active; AID 504651, 2011; in the data active means potentiation above about 30%; further: 0% is about no effect
TRHR enhancer-2: qHTS for Small Molecule Agonists and Allosteric Enhancers of Human TRH Receptor: Confirmation Screen for Enhancers | TRH receptor cell assay, enhancer confirmation qHTS | shares compounds with TRHR enhancer-1 | AID 493076, 2011 | activity change, negative = inhibition, % at 46.1 µM | 970 tested, under 10 active; active means well fitted curve in the direction sought with a large enough effect; inconclusive means small, poorly fitted or top-dose-only effect, or another doubt; inactive means no such curve, though single readings can be large; an effect the other way counts as inactive or inconclusive;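 further: compound effect scored on response to added TRH at EC20 of 10 nM; 0% is about no effect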
TRHR agonist-2: qHTS for Small Molecule Agonists and Allosteric Enhancers of Human TRH Receptor: Confirmation Screen for Agonists; shares compounds with TRHR enhancer-1; TRHR-expressing cells, agonist activation read-out; Potency, µM (top dose mostly 46.1 µM), for the others: top-dose activation, actives largely listed as activators; 970 tested, 8% active; active means well fitted curve in the direction sought with a large enough effect; inconclusive means small, poorly fitted or top-dose-only effect, or another doubt; inactive means no such curve, though single readings can be large; an effect the other way counts as inactive or inconclusive; further: potency means the concentration at half of the fitted maximal effect; 0% is about no effect; nearly all actives have a fitted effect of over 75% in size
Starred values were filed as active, the others as inactive; ? = inconclusive; . = no result given. Unless noted, no stated cut-off is given here; in the data, active means activation above about 30%; inactive means the rest.

SMILES	D1 agonist	TRHR enhancer-1	D1 antag	TRHR agonist-1	D1 PAM	TRHR enhancer-2	TRHR agonist-2
O=C(Cn1cnc2c(nnn2Cc2ccccc2)c1=O)N1CCN(c2ccccc2)CC1	1	89*	7	-1	-2	-4	0%
Cc1ccsc1CCN1C(=O)N(c2ccccc2)C(=O)C1CC(=O)Nc1ccc(F)cc1 (stereo unspecified)	19	-12	0	2	-4	.	.
Cc1ccc(C)c(N2CCN(C(=O)NCc3noc4ccc(C)cc34)CC2)c1	0	6	8	0	-5	.	.
CCCCN(C(=O)c1oc2ccc(OCC)cc2c1C)c1c(N)n(CC(C)C)c(=O)[nH]c1=O	0	-8	-32*	0	-16	.	.
CC(C)(C)NC(=O)C(c1ccco1)N(Cc1ccc2c(c1)OCO2)C(=O)c1snc(C(N)=O)c1N (stereo unspecified)	0	3	-21	-1	2	.	.
COc1cccc(Cn2c(=O)cc(C)c3c(C)nn(-c4ccc(C)cc4)c32)c1	9	5	-17	1	-5	.	.
Cc1ccc(NC(=O)CSCC(=O)NCc2ccco2)cc1	3	46*	-22	0	-1	2	1%
CN(C)c1ccc(C(C(=O)NCC2CCCO2)N(C(=O)c2snc(C(N)=O)c2N)c2ccc3c(c2)OCO3)cc1 (stereo unspecified)	4	53*	8	-1	8	-4	0%
O=C(NCc1cccs1)Nc1cc(Cl)ccc1Cl	16	41*	1	-4	-9	-5	3%
COc1cccc(CC(=O)Nc2ccc3nc(N4CCC(C)CC4)cc(C)c3c2)c1	2	-3	9	0	2	.	.
NC(=O)CSc1nnc(SCc2ccc(F)cc2)s1	1	0	.	31*	-4	-1	2%
COC(=O)c1ccc(COC(=O)CCc2nc(-c3ccccc3)c(-c3ccccc3)o2)cc1	30*	0	-15	1	-10	.	.
CCCCNC(=O)CSc1nc2cc3c(cc2c(=O)n1CCCCCC(=O)NCc1ccc(OC)cc1)OCO3	3	16	3	0	2	.	.
O=C1NC(Cc2c[nH]c3ccccc23)C(=O)N1Cc1cccc2ccccc12 (stereo unspecified)	1	56*	4	0	-1	-4	1%
CCCCSc1nc2c(cnn2-c2ccc(Cl)cc2)c(=O)[nH]1	3	42*	-2	0	1	-1	0%
CC(=O)c1nnn(-c2nc(N3CCCC3)nc(N(c3ccccc3)c3ccccc3)n2)c1C	1	45*	14	1	1	-3	4%
COc1ccc(OCc2n(CC(=O)OC3CC(C)CCC3C(C)C)c3ccccc3[n+]2C)cc1 (stereo unspecified)	34*	-4	20	2	-10	.	.
COc1ccc(/C=C2\SC(=O)N(CCC(=O)Nc3ccccc3)C2=O)cc1OC	1	57*	2	0	-4	-3	4%
COc1cccc(CNCCCSc2nnnn2C)c1	8	1	2	0	0	.	.
Cc1ccc2cc(COC(=O)C3CCCO3)c(=O)[nH]c2c1 (stereo unspecified)	2	45*	-7	1	-2	-7	1%
N#CC1=C(N)Oc2cc(O)c(Cl)cc2C1c1cccnc1 (stereo unspecified)	60*	-1	7	65*	2	5	?
CCn1cc(C(=O)N(C)c2cc(C)ccc2OC)c2cc(OC)c(OC)cc2c1=O	1	-5	-10	0	0	.	.
Cc1ccc2cccc(NC(=O)c3cccc4c(Br)cccc34)c2n1	7	8	-3	-3	-2	.	.
COc1ccc(C(CNC(=O)c2cccc(NS(=O)(=O)c3ccccc3)c2)N(C)C)cc1 (stereo unspecified)	3	-2	-8	0	-7	.	.
O=C(COc1ccccc1)Nc1ccc2nc(SCC(=O)N3CCc4ccccc43)sc2c1	7	7	-10	-1	-1	.	.
SMILES	D1 agonist	TRHR enhancer-1	D1 antag	TRHR agonist-1	D1 PAM	TRHR enhancer-2	TRHR agonist-2
CN(C)Cc1c(O)ccc2c1O/C(=C\C=C\c1ccccc1)C2=O	45*	-3	7	28	1	-3	18µM*
CCc1ccc(CN(C)CC(O)COc2cccc3ccccc23)cc1 (stereo unspecified)	-1	42*	10	0	0	?	1%
COc1ccccc1NC(=O)c1oc2ccccc2c1NC(=O)Cc1cccs1	4	-6	-2	0	-3	.	.
COc1cccc(-c2nc(SCC(=O)NCC3CCCO3)c(-c3ccc(C)cc3)[nH]2)c1 (stereo unspecified)	-1	0	12	2	-1	.	.
COc1ccc(-n2c(SCC(=O)Nc3cccc(C)c3C)nc3c([nH]c4ccccc43)c2=O)cc1	1	2	1	0	-2	.	.
O=C(Cc1ccccc1)N1CCNCC1	6	55*	-7	0	0	-6	1%
CCN(CC(=O)Nc1c(F)cccc1F)C(=O)c1cccc(S(=O)(=O)N2CCCCCC2)c1	1	42*	-5	0	-10	-3	1%
Cc1ccc(OCC(=O)c2cc(C)n(CC(F)(F)F)c2C)c([N+](=O)[O-])n1	4	1	-11	0	0	.	.
NC(=O)c1ccc[n+]([C@H]2O[C@@H](COP(=O)([O-])OP(=O)(O)OC[C@H]3O[C@@H](n4cnc5c(N)ncnc54)[C@H](O)[C@@H]3O)[C@H](O)[C@@H]2O)c1	190*	9	20	27	23	-1	?
COc1ccc(N(C(C)C(=O)N(C)Cc2ccccc2)S(C)(=O)=O)cc1 (stereo unspecified)	2	50*	5	0	0	1	0%
NS(=O)(=O)c1ccc(CCNC(=O)C2CCC(Cn3c(=S)[nH]c4ccccc4c3=O)CC2)cc1 (stereo unspecified)	2	41*	-18	-1	0	3	-1%
Cc1ccc(C)c(S(=O)(=O)C(C#N)c2nc3ccccc3nc2N2CCCC2)c1 (stereo unspecified)	34*	-2	-8	27	-2	-6	?
COc1ccc(/C=C/C(=O)OCC(=O)Nc2cc(C(N)=O)cc(C(N)=O)c2)cc1	1	-6	-11	0	-3	.	.
CCC(C)NCC(O)(c1ccc(Cl)cc1)c1ccc(Cl)cc1 (stereo unspecified)	6	50*	11	1	-3	-5	?
